Rows were chosen to be rich in hits. Some 2.3% of all compounds tested hit in one or more screens of this group.
M1 PAM: human M1 muscarinic receptor positive allosteric modulators, primary screen, CHO-K1 cells, Fluo-8 calcium fluorescence, 1536-well; Muscarinic acetylcholine receptor M1 (Homo sapiens), P11229; CHO-K1 hM1, ACh EC20; 0% = ACh EC20, 100% = maximal ACh; activation, % at 3 µM; 360,000 compounds, 0.088% hits; AID 588819, 2011; in the data active = activation above about 19%, passing the limit was not always enough
Target sequence (P11229 whole entry, looked up): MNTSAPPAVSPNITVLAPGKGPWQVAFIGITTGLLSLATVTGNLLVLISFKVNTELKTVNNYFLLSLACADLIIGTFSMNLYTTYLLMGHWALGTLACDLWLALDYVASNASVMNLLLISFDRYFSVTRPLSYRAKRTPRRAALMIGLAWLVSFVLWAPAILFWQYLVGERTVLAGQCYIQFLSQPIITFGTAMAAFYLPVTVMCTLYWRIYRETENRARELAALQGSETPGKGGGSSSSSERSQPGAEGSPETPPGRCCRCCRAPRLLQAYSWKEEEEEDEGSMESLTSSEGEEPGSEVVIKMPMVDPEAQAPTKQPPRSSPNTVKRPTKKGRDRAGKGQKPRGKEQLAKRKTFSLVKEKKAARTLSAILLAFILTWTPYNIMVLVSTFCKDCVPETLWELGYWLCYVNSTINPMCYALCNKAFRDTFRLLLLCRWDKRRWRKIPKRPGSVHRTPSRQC
CHO-K1 Ca antag: nonselective inhibitor or artifact in parental CHO-K1 cells. inhibition, % at 3 µM. ATP-induced calcium, Fluo-8 fluorescence. 360,000 compounds, 0.6% hits;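 active = inhibition above a per-plate cutoff, the plate's mean sample inhibition plus 3 SD, cut at about 24% in these data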;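 also: 0% = DMSO plus EC80 ATP and 100% = DMSO alone without ATP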
M1 ag: human M1 muscarinic receptor agonists, primary screen, Fluo-8 calcium fluorescence, CHO-K1 cells, HTS. Muscarinic acetylcholine receptor M1 (Homo sapiens), P11229. CHO-K1 hM1, agonist mode; 0% DMSO, 100% acetylcholine EC100. activation, % at 3 µM. 360,000 compounds, 0.33% hits. AID 588814, 2011;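 active = activation above the run's mean compound activation plus 3 SD, cut at about 16% in these data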;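 also: peak over basal fluorescence ratio within a 140 s kinetic read after compound addition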
M1 antag: human M1 muscarinic receptor antagonists, primary screen, CHO-K1 cells, Fluo-8 calcium fluorescence, 1536-well; CHO-K1 hM1, ACh EC80 antagonist; 360,000 compounds, 1.3% hits; Muscarinic acetylcholine receptor M1 (Homo sapiens), P11229; inhibition, % at 3 µM;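 active = percent inhibition above its own plate's cutoff, namely the mean of that plate's compound wells plus 3 SD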;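 also: peak over basal fluorescence ratio during 140 s after agonist addition; 0% = ACh EC80 plus DMSO and 100% = DMSO alone without agonist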
CHO-K1 Ca ag: counter-screen for M1 agonists: effect in parental CHO-K1 cells; Fluo-8 calcium fluorescence; scaled to maximal ATP response, vehicle zero; activation, % at 3 µM; 360,000 compounds, 0.48% hits; AID 602248, 2012; in the data active = activation above about 15%;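 also: untransfected CHO-K1 host cells lacking M1 receptor as counterscreen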
CHO-K1 Ca PAM: nonselective calcium activators in parental CHO-K1 cells, primary screen, counter-screen for M1 PAM project, cell-based, Fluo-8 calcium fluorescence, full deck, 1536-well; ATP EC20; 0% at ATP EC20, 100% at ATP max; activation, % at 3 µM; 360,000 compounds, 0.02% hits;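 active = activation above the run cutoff, the mean activation of all test compounds plus 3 SD, cut at about 40% in these data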;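 also: peak over basal fluorescence ratio in a 140 s read after ATP addition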
* marks the source's active call; other numbers are inactive results.

SMILES	M1 PAM	CHO-K1 Ca antag	M1 ag	M1 antag	CHO-K1 Ca ag	CHO-K1 Ca PAM
CN1C[C@@H]2[C@@H]3C(=O)N(C)C(=O)[C@@H]3[C@](C)(C1=O)N2C(=O)c1ccc(C(F)(F)F)cc1	-1.3	-1.3	-3.9	-0.8	1.6	1.4
NCCCC(=O)N1c2ccccc2Sc2ccccc21	-27.3	-12.6	-9.8	93.7*	0.5	28.1
Nc1nonc1-n1nnc(C(=O)N/N=C/c2cccnc2)c1CSc1ccc(Cl)cc1	-15.9	-3.6	3.4	29.0	15.7*	14.2
CCCSc1ccc([C@H]2N[C@@](C)(C(=O)OC)[C@H]3C(=O)N(C)C(=O)[C@@H]23)cc1	4.5	-14.5	-3.1	-12.4	0.6	9.4
Cc1ccccc1-n1c(=O)cc(N2CCc3ccccc3C2)[nH]c1=O	4.4	5.0	-3.8	-0.7	17.9*	12.5
Cc1nc2nc(SCC(=O)NCCCN3CCCCCC3)nn2c(C)c1Cc1ccccc1	-37.6	-13.1	-11.9	77.4*	0.3	12.9
OC(c1cc(C(F)(F)F)nc2c(C(F)(F)F)cccc12)C1CCCCN1 (stereo unspecified)	5.1	19.7	-1.5	-19.8	1.8	-2.5
C[C@@H]1CN(Cc2nc(-c3cnccn3)no2)C[C@H](C)O1	-0.9	-0.7	-3.4	9.5	24.1*	11.0
COc1cc(NC(=O)COc2cccc3c2OC(C)(C)C3)cc(OC)c1OC	-15.5	5.3	3.2	31.9	18.3*	-21.0
CCC(C)c1c(O)nc(SCC(=O)N2CCOCC2)[nH]c1=O (stereo unspecified)	24.6*	-25.4	3.5	-21.1	0.3	11.7
Cc1ccc(Cl)cc1N1CCN(C(=O)CSc2nnc3n2C(C)(C)Cc2ccccc2-3)CC1	-15.3	15.2	1.4	49.5*	7.8	-5.4
Cc1ccc(S(=O)(=O)n2cnc3cc([N+](=O)[O-])ccc32)cc1C	5.3	-7.4	-4.9	-3.9	0.7	20.2
CCC(=O)N(Cc1cc(=O)[nH]c2ccccc12)c1cccc(C)c1	-21.0	-7.7	-4.7	65.3*	0.9	11.7
CCN1C(Nc2ccccc2)=NC[C@@H]1CC(C)C	-4.5	-16.1	-10.8	8.8	1.2	16.4
Cc1cc(C)n2nc(SCc3cccc(S(=O)(=O)N(C)C)c3)nc2n1	-8.5	8.4	-2.0	13.8	13.8	1.1
Cc1ccc(NC(=O)Nc2cccc([N+](=O)[O-])c2)cc1F	-16.2	16.6	1.2	26.2	15.4*	13.4
O=C(CC(=O)NCc1ccccc1)NCc1ccccc1	20.4	-19.5	-1.7	-18.2	0.5	1.4
CCCOc1ccc(/C=C/C(=O)OCC(=O)N(C)c2c(N)n(Cc3ccccc3)c(=O)[nH]c2=O)cc1OCC	-0.9	9.4	-4.2	4.7	-0.2	-18.3
COc1ccc2[nH]c(=O)c(CN(Cc3cccs3)S(=O)(=O)c3cccc4nsnc34)cc2c1	-13.2	-12.8	-3.2	31.5*	8.7	4.2
COc1ccc(C)cc1Nc1n[n+](-c2ccccc2)c(-c2c(OC)ccc3ccccc23)s1	-17.8	16.2	-2.0	31.3*	16.3*	0.8
O=C(C1COc2ccccc2O1)N1CCN(c2ccc(C(F)(F)F)cn2)CC1 (stereo unspecified)	4.1	5.4	-1.5	-3.2	24.0*	12.0
COC(=O)c1ccc2nccnc2c1	-4.5	-10.3	-1.2	11.7	0.0	22.7
Cc1ccccc1S(=O)(=O)N(CC(O)CN1CCCCC1)c1ccccc1 (stereo unspecified)	-1.6	-11.0	-5.6	5.1	0.0	-5.8
O=C(CN1C(=O)NC2(CCCC2)C1=O)OCCOc1ccc(Br)cc1	7.2	-7.2	-0.3	-32.0	1.8	1.1
CCCCN1C(=O)/C(=C/C=C2\Oc3ccccc3N2CC)SC1=S	-7.6	21.8	27.6*	43.4*	15.4*	1.8
SMILES	M1 PAM	CHO-K1 Ca antag	M1 ag	M1 antag	CHO-K1 Ca ag	CHO-K1 Ca PAM
CN1OC[C@@H]2CN(C(=O)C(C)(C)C)[C@H](c3ccc(-c4cccnc4)cc3)C[C@@H]21	5.1	30.2*	5.0	7.8	-0.3	-8.6
CC(=O)NCc1nc2ccccc2n1Cc1ccccc1F	-1.4	23.8*	-1.9	13.8	-0.1	-7.5
CCn1c(SCC(=O)NCCc2ccc(F)cc2)nnc1-c1cccs1	-6.5	25.9*	-3.6	16.4	0.3	-7.5
CCOC(=O)c1sc(S(C)(=O)=O)c2c1CCc1conc1-2	14.1	35.5*	0.7	-21.3	0.3	-9.2
CCCCCCCCCC[n+]1cccc(C(=O)N(CC)CC)c1	-24.8	-3.1	-9.2	42.2*	0.3	9.3
CC1c2cc3c(cc2CCN1CC(=O)Nc1ccc(S(=O)(=O)N2CCCC2)cc1)OCCCO3 (stereo unspecified)	-41.1	-5.3	-13.1	101.6*	4.6	7.3
CCOC(=O)C1(Cc2ccc(OC)cc2)CCN(S(C)(=O)=O)CC1	4.5	-10.7	-2.3	1.0	0.6	6.0
N#Cc1ccc(NC(=O)Nc2ccc(Cl)cc2)cc1	-13.0	25.7*	9.0	32.1*	13.6	7.5
COc1ccc(NC(=O)Nc2ccc3c(c2)N(C)C(=O)CS3)cc1Cl	-10.2	28.1*	2.7	22.9	7.3	-1.6
Cc1ccc2c(c1)NC(=O)[C@@]1(C)[C@@H](c3ccccc3)[C@H]3COc4ccccc4[C@@H]3N1C2=O	-6.7	-10.8	-5.4	4.9	-0.2	4.3
Clc1cccc(CN2CCC3CC2c2cc(N4CCCCC4)ccc23)c1 (stereo unspecified)	3.4	-16.4	-4.9	-7.9	0.8	12.2
COCc1cc(C)nc(SCC[N+](C)(C)CC(=O)Nc2cccc(C(F)(F)F)c2)c1C#N	-20.0	3.7	-8.7	40.2*	-0.6	-16.1
Cn1c(-c2ccccc2)cnc1NCc1cc2c(cc1[N+](=O)[O-])OCO2	-3.0	-14.9	-7.5	-0.7	4.3	19.8
Cc1cc(C(=O)CSc2nncs2)c(C)n1-c1c(C)n(C)n(-c2ccccc2)c1=O	-33.3	-6.3	-12.5	54.5*	0.2	8.2
CCCCCCCCCCn1ccc(=N)cc1	-24.9	6.6	-8.2	62.5*	0.4	1.9
Cc1[nH]n2c(=O)c(C#N)c(-c3ccccc3)nc2c1-c1ccccc1	0.7	28.5*	-2.7	1.4	-0.4	3.8
COc1ccc(S(=O)(=O)n2nc(OC(=O)c3cccs3)cc2NC(=O)c2cccs2)cc1	7.5	-6.2	-3.5	-4.5	0.1	2.2
